Hits are enriched below; roughly 1.8% of the tested compounds scored in any of these assays.
GLP-1R agonist = qHTS of GLP-1 Receptor Agonists. Glucagon-like peptide 1 receptor (Homo sapiens), P43220. HEK293 GLP-1R CRE-luciferase, luminescence, 4-6 h; cells express a hypersensitive GLP-1R form. Potency, µM (titrated, usually from 45.6 µM), for the others: top-dose activation, actives largely listed as activators. hit rate 0.007% among 380,000. AID 624172, 2012; note: % of control where 0% means no effect
Target sequence (P43220 whole entry, looked up): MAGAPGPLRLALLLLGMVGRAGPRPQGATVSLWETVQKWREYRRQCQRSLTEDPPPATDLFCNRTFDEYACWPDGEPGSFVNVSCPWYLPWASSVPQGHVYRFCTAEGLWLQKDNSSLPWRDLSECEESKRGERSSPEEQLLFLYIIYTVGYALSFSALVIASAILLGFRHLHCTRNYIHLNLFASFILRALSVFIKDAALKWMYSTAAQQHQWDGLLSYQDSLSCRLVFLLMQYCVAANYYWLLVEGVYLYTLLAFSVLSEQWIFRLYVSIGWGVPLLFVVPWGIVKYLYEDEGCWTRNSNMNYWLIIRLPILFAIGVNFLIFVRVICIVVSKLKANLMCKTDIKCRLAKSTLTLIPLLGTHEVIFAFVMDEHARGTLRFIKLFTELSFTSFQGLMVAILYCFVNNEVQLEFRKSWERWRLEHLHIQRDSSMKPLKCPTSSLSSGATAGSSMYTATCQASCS
GLP1R inv ag = qHTS of GLP-1 Receptor Inverse Agonists (Inhibition Mode) | Glucagon-like peptide 1 receptor (Homo sapiens), P43220 | HEK293 GLP-1R CRE-luciferase, luminescence, 24 h; GLP-1R form is constitutively active | Potency, µM (top dose mostly 38.3 µM), for inactives: at the top dose activity change, negative = inhibition, actives largely listed as inhibitors | hit rate 1.6% among 410,000 | AID 624417, 2012; note: % is set by controls: 0 for no effect and ±100 for the full control effect; nearly all actives have a fitted effect of over 55% in size
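Cells are plated, allowed 12 hours at 37 deg C, then treated with compounds for 24 hr before luciferase detection reagent is added and luminescence is read after 12 min at room temperature. The HEK293 line carries constitutively active GLP-1R with a cAMP-responsive reporter.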
Tb PGK inh = qHTS Assay to Find Inhibitors of Phosphoglycerate Kinase; Phosphoglycerate kinase, glycosomal (Trypanosoma brucei brucei), P07378; Potency, µM (titrated, usually from 57.5 µM), for the others: top-dose activity change, negative = inhibition, actives largely listed as inhibitors; hit rate 0.043% among 380,000; PGK/GAPDH coupled, Kinase-Glo luminescence, 60 min; AID 602233, 2012; note: % is set by controls: 0 for no effect and ±100 for the full control effect; nearly all actives have a fitted effect of over 60% in size
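Recombinant glycosomal PGK reaction used 1,3-bisphosphoglycerate generated in-well by GAPDH (100nM final) in 100mM TEA pH 7.6, 5mM MgCl2, 0.01% Tween-20. After 60 minutes at room temperature, ATP was read by Kinase-Glo Plus luminescence end-point.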
Tb PFK inh = qHTS Assay to Find Inhibitors of T. brucei phosphofructokinase | Potency, µM (doses to about 57.5 µM), without a hit: top-dose activity, negative = inhibition, usual class: inhibitors | T. brucei PFK, ADP-Glo luminescence | ATP-dependent 6-phosphofructokinase (Trypanosoma brucei brucei), O15648 | hit rate 0.17% among 330,000;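 note: 0% = uninhibited 1x PFK enzyme wells and -100% = no-enzyme wells; nearly all actives have a fitted effect of over 60% in size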
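In TEA buffer at pH 8.0 with 5 mM MgCl2, enzyme (1.25 nM) converted F6P (0.5 mM) and ATP (0.1 mM) for 45 min at room temperature. ADP product was read by luciferase luminescence.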
Pin1 inh = qHTS Assay to Find Inhibitors of Pin1 | Peptidyl-prolyl cis-trans isomerase NIMA-interacting 1 (Homo sapiens), Q13526 | Pin1 FP peptide displacement, HiFluor488, 10 min | Potency, µM (series often up to 115 µM), without a hit: at the highest dose activity, negative = inhibition, actives largely listed as inhibitors | hit rate 0.009% among 390,000; active = well fitted inhibition curve with a large enough effect in the polarisation, with a control signal flat, not every such curve was filed as active; inconclusive = small, poorly fitted or top-dose-only effect, or effect the other way, or a change in a side signal; inactive = no such curve, though single readings can be large or run the other way; the % refers to the polarisation; note: % is set by controls: 0 for no effect and ±100 for the full control effect
GLP1R cytotox = qHTS of GLP-1 Receptor Inverse Agonists: Cytotox Screen; HEK293 cAMP-luciferase reporter cells, luminescence, 24 h; Potency, µM (highest dose often 38.3 µM), for the others: at the highest dose activity change, negative = inhibition, most hits filed as inhibitors; hit rate 0.13% among 410,000; AID 624418, 2012;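 note: loss of luciferase light is scored as toxicity; % is set by controls: 0 for no effect and ±100 for the full control effect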
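Cells in DMEM/10% Nu serum/1% pen-strep, 1536-well format. Pre-incubated 12 h, dosed with 23 nL compound, incubated a further 24 h. Luciferase detection, 12 min at room temp, luminescence.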
An asterisk follows results filed as active. Unless noted, calls come from the whole dose curve; as a rule, active = well fitted curve in the direction sought with a large enough effect; inconclusive = small, poorly fitted or top-dose-only effect, or another doubt; inactive = no such curve, though single readings can be large; an effect the other way counts as inactive or inconclusive. Potency is the fitted concentration of half-maximal effect.

CCOC(=O)C(c1ccccc1)C(Nc1ccc(F)cc1)c1ccccn1 (stereo not given) was read as GLP-1R agonist -7%, GLP1R inv ag 10µM*, Tb PGK inh -6%, Tb PFK inh 6%, Pin1 inh -12% and GLP1R cytotox -7%.
Screening Cc1ccc(/C=N/N(C)S(=O)(=O)c2ccc(C)cc2)cc1 returned GLP-1R agonist 7%, GLP1R inv ag 10µM*, Tb PGK inh 4%, Tb PFK inh 2%, Pin1 inh inconclusive and GLP1R cytotox 7%.
`Cc1cc2c(s1)c1cnn(Cc3ccc(Br)cc3F)c(=O)c1n2C` gave Pin1 inh 2%.
Cc1ccc(N2CCN(S(=O)(=O)c3cc(C(=O)Nc4cc(Cl)cc(Cl)c4)ccc3F)CC2C)cc1 (stereo not given) was read as GLP1R inv ag inconclusive, Tb PGK inh 3%, Pin1 inh 6% and GLP1R cytotox 0%.
`O=C(CCCCCNC(=O)N1CCn2c1nc1ccccc12)NCc1ccc(Cl)cc1` gave GLP-1R agonist 11%, GLP1R inv ag inconclusive, Tb PGK inh 9%, Tb PFK inh -10%, Pin1 inh inconclusive and GLP1R cytotox -2%.
`CCCCCC1Nc2cc(C(F)(F)F)c(S(N)(=O)=O)cc2S(=O)(=O)N1` (stereo not given) gave GLP-1R agonist 3%.
For CCN1C(=O)c2ccccc2C1Nc1cccc(OCCN2CCCCC2)c1 (stereo not given) the results were GLP-1R agonist -1%.
O=C1CCc2cc(S(=O)(=O)Nc3cccc(F)c3)ccc2N1 was read as Pin1 inh 5%.
CCN1C/C(=C/c2ccc(OC)c(O)c2)C(=O)/C(=C/c2ccc(OC)c(O)c2)C1 was read as GLP-1R agonist 3%, GLP1R inv ag inconclusive, Tb PGK inh -1%, Tb PFK inh 1%, Pin1 inh 4% and GLP1R cytotox inconclusive.
Screening CCOC(=O)c1ccc(N2C(=O)c3[nH]nc(-c4ccc(C)cc4)c3C2c2cccs2)cc1 (stereo not given) returned GLP-1R agonist -5%, GLP1R inv ag 8.9µM*, Tb PGK inh inactive, Pin1 inh 11% and GLP1R cytotox inconclusive.
CCc1nn(CC(=O)N2CCN(c3cccc(C)c3C)CC2)c(=O)c2cc3occc3n12 was read as GLP1R inv ag 16%, Tb PGK inh -6%, Pin1 inh -5% and GLP1R cytotox 7%.
Screening CC(C)Cn1c(SCC(=O)N2CCCc3ccccc32)nc2ccccc2c1=O returned GLP-1R agonist 25%, GLP1R inv ag 2.5µM*, Tb PGK inh 8%, Tb PFK inh 4%, Pin1 inh 18% and GLP1R cytotox -13%.
For CCC(Sc1nnc(-c2ccc(C)c(Cl)c2)n1CC)C(=O)Nc1nccs1 (stereo not given) the results were GLP-1R agonist 7%, GLP1R inv ag 6.3µM*, Tb PGK inh -6%, Tb PFK inh 0%, Pin1 inh inconclusive and GLP1R cytotox 0%.
COc1cccc(CNC(=O)C2Cc3cc(S(=O)(=O)N4CCCCCC4)ccc3N2C(C)=O)c1 (stereo not given) was read as GLP1R inv ag 6%, Tb PGK inh inactive, Pin1 inh 2% and GLP1R cytotox -4%.

Screening results: PubChem BioAssay, National Center for Advancing Translational Sciences (NCATS)
